Measurements from PubChem BioAssay (NCI).
This is part of a sample that, as a whole, favours compounds with a hit. Of some 83,000 tested, about 20% had one in any assay.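 48-hour exposure, single concentration, 96-well plates; percent growth endpoint where 0 means no net growth. Active: below 10.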 A number with no mark means an inactive call. Active and inactive are the calls of the source.

What was measured:
Test in all cases: NCI-60 one-dose screen, 48 h (100 = growth as untreated, 0 = no growth, -100 = all killed)
Conditions in all cases: 10 µM unless noted
SR leukemia = system: SR leukemia
RPMI-8226 leukemia = system: RPMI-8226 leukemia
OVCAR-8 ovarian = system: OVCAR-8 ovarian
OVCAR-5 ovarian = system: OVCAR-5 ovarian
OVCAR-4 ovarian = system: OVCAR-4 ovarian
SK-OV-3 ovarian = system: SK-OV-3 ovarian
IGROV1 ovarian = system: IGROV1 ovarian
OVCAR-3 ovarian = system: OVCAR-3 ovarian
HS 578T breast = system: HS 578T breast
NCI/ADR-RES ovarian = system: NCI/ADR-RES ovarian
T-47D breast = system: T-47D breast
BT-549 breast = system: BT-549 breast
MDA-MB-435 melanoma = system: MDA-MB-435 melanoma
SW-620 colon = system: SW-620 colon
MCF7 breast = system: MCF7 breast
HCT-116 colon = system: HCT-116 colon
HCC-2998 colon = system: HCC-2998 colon
KM12 colon = system: KM12 colon

| SMILES | growth (SR leukemia) | growth (RPMI-8226 leukemia) | growth (OVCAR-8 ovarian) | growth (OVCAR-5 ovarian) | growth (OVCAR-4 ovarian) | growth (SK-OV-3 ovarian) | growth (IGROV1 ovarian) | growth (OVCAR-3 ovarian) | growth (HS 578T breast) | growth (NCI/ADR-RES ovarian) | growth (T-47D breast) | growth (BT-549 breast) | growth (MDA-MB-435 melanoma) | growth (SW-620 colon) | growth (MCF7 breast) | growth (HCT-116 colon) | growth (HCC-2998 colon) | growth (KM12 colon) |
| --- | --- | --- | --- | --- | --- | --- | --- | --- | --- | --- | --- | --- | --- | --- | --- | --- | --- | --- |
| Cc1nc2ccccc2c(/C=C/c2ccc(Br)cc2)c1C(=O)/C=C/c1ccccc1 | 13.6% | -8.25% (active) | 2.21% (active) | -18% (active) | 12.5% | 49.4% | -7.6% (active) | -72.1% (active) | 25.9% | -2.99% (active) | 10.1% | 21.7% | -47.3% (active) | 2.35% (active) | 14% | -49.1% (active) | -41.4% (active) | 7.65% (active) |
| CCOC(=O)C#Cc1c(CC(=O)OCC)nnn1[C@H]1O[C@@H](CO)[C@@H]2OC(C)(C)O[C@@H]21 | 6.89% (active) | 45% | 94.6% | 93.9% | 88.4% | 94.4% | 98.3% | 9.91% (active) | 101% | 102% | 38.2% | 87.3% | 87.2% | -19% (active) | 11.5% | 65.2% | 107% | 103% |
| CN(C)CCOc1ccc(/C(=C(/CCCCCCCCCC[P+](c2ccccc2)(c2ccccc2)c2ccccc2)c2ccccc2)c2ccccc2)cc1 | -53.4% (active) | -48.3% (active) | -53.5% (active) | -97.2% (active) | -81.6% (active) | -81% (active) | -76.5% (active) | -93.9% (active) | -36.4% (active) | -69% (active) | -56.2% (active) | -78.3% (active) | -98.1% (active) | -85% (active) | -77.9% (active) | -72% (active) | -83.9% (active) | -80.9% (active) |
| O=C1/C(=C/c2ccc(Br)cc2)COc2ccc(O)cc21 | 12.1% | -23.7% (active) | 79.1% | 94.8% | 97.9% | 120% | 84.3% | 96.8% | 96.2% | 94.6% | 80.6% | 79.2% | 75.6% | 1.35% (active) | 9.07% (active) | 16.9% | 89.8% | 26.8% |
| C=C(c1ccc(OC)c(/C=C/C(=O)c2cc(OC)c(OC)c(OC)c2)c1)c1cc(OC)c(OC)c(OC)c1 | 9.47% (active) | 10.1% | 6.59% (active) | -51.3% (active) | 40% | 38.6% | 15.2% | -39.8% (active) | 96.5% | -7.33% (active) | 17.2% | 1.8% (active) | -28.1% (active) | -12.4% (active) | 8.83% (active) | -62.4% (active) | 11.4% | -4.59% (active) |
| C#CCOc1cc(/C=N/Nc2nc(-c3ccc(OC)cc3)cs2)ccc1O | 74.4% | 63.3% | 87.9% | 97.1% | 71.7% | 99.4% | 91.8% | 86.3% | 95.8% | 85.1% | 61.2% | 84.5% | 94.7% | 94.8% | 68.9% | 76.5% | 92.4% | 88.6% |
| CSc1nc(N)c2c(n1)NC(c1ccccc1)C1CCc3ccccc3C1=N2 (stereo not drawn) | 8.22% (active) | 36.6% | 42.1% | 121% | 41.6% | 85.8% | 40.4% | 43.9% | 62% | 35.8% | 33.5% | 73.9% | 55.9% | 67.7% | 57.1% | 32.3% | 88.8% | 48.3% |
| Cc1ccccc1NC(=O)c1sc2nc3c(cc2c1N)CCCC3 | 14.3% | 21.3% | 29.7% | 81.6% | 61.8% | 25.1% | 57% | 11.3% | 55.8% | 26.5% | 29.6% | 63.5% | -18.4% (active) | 19.2% | 13.3% | 29% | 64.8% | 25.2% |
| C#Cc1cccc(Nc2nc(Cl)nc3cc(NC(=O)CCl)ccc23)c1 | -39.7% (active) | -47.6% (active) | -23.9% (active) | -92% (active) | -66.4% (active) | -18.9% (active) | -59.8% (active) | -88.1% (active) | -14% (active) | -14.4% (active) | -44.7% (active) | -89.3% (active) | -76.7% (active) | -77.8% (active) | -49.5% (active) | -90.1% (active) | -84% (active) | -62.5% (active) |
| O=C(/C=C/c1ccc([N+](=O)[O-])cc1)c1cccc(Nc2nc(Nc3ccccc3)nc(Nc3ccccc3)n2)c1 | 55.8% | -60.2% (active) | 70.5% | 74.7% | 79.8% | 81% | 52% | 72.6% | 70.2% | 67.9% | 47.1% | 87.7% | 91.7% | 67.6% | 15.6% | -11.9% (active) | 46.1% | 81.1% |
| O=C1CCC(C(=O)N/N=C/c2ccc([N+](=O)[O-])cc2)N1 (stereo not drawn) | 113% | 100% | 101% | 105% | 104% | 105% | 100% | 105% | 98.8% | 103% | 99.2% | 106% | 102% | 105% | 94.8% | 105% | 95.3% | 105% |
| CCN1C(=O)N(CC)C2C1NN=c1s/c(=C\c3ccc([N+](=O)[O-])cc3)c(=O)n12 (stereo not drawn) | 19.9% | 24.3% | 15.3% | 35% | 47.7% | 42.8% | 22.6% | 7.68% (active) | 17.1% | 9.89% (active) | 23.9% | 32.7% | -23.4% (active) | 19.8% | 7.6% (active) | 7.31% (active) | 11.4% | 19.6% |
| Cc1c(C(=O)C(SC(=S)N2CCOCC2)SC(=S)N2CCOCC2)nnn1-c1ccc([N+](=O)[O-])cc1 | 69.7% | 90.1% | 99.1% | 102% | 109% | 93.3% | 98% | 108% | 123% | 111% | 92.3% | 92.5% | 105% | 100% | 79.5% | 96.5% | 104% | 111% |
| O=C(Nc1ncc(Cc2ccc(Cl)cc2)s1)c1ccc2c(c1)OCCO2 | 4.7% (active) | 20% | 21.7% | 37.1% | 50% | 33.4% | 22.3% | 2.45% (active) | 23.6% | 10.9% | 46.1% | 38.1% | 5.85% (active) | 35.4% | 10.2% | 9.61% (active) | 23.2% | 12.7% |
| CN1CCN(CCCNC(=O)c2c3c(n4ccccc24)C(=O)c2ncccc2C3=O)CC1 | -8.6% (active) | 29.4% | -9.12% (active) | 39.4% | -100% (active) | 28.6% | -24.6% (active) | -10.7% (active) | 61.2% | 40.9% | -4.38% (active) | 54.8% | -81.1% (active) | -5.63% (active) | -43.8% (active) | -16.4% (active) | -32.2% (active) | 11.3% |
| O=C(COc1ccc(/C=C2\Oc3ccccc3C2=O)cc1)Nc1nccs1 | 0% (active) | 40.4% | 41.8% | 91.8% | 90.3% | 125% | -13.3% (active) | 97.2% | 107% | 91.6% | 115% | 115% | 69.4% | 110% | 75.6% | 94.5% | 97.7% | 69.7% |
